A word on the AC50: it is the concentration at which the activity in the assay is half-maximal.

Outcome and AC50 data for six compounds are collected here from PubChem BioAssay (EPA / NIEHS).

The source made the active and inactive calls. Rule for the calls: active = hit-call score of the fitted dose curve at least 0.9, where 1 is the maximum; inactive = score below 0.9.

A short description of experiment [1]: ATG_CRE_CIS: Attagene CIS-FACTORIAL HepG2 Assay for human cAMP Responsive Element (CRE) binding protein 3 (AID 2282926). The conditions noted are these: HepG2 CRE cis-reporter, Attagene multiplexed mRNA; actives raise or lower the signal. A digest of the protocol:
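Assay format: transient reporter transfection of HepG2, 24 h treatment, total RNA isolation with DNase I step. Reporter abundance read by fluorescence after PCR and capillary separation; DMSO-normalised gain or loss fitting.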

For experiment [2], the target named is CCAAT/enhancer-binding protein beta (Homo sapiens) (UniProt P17676). Briefly: ATG_C_EBP_CIS: Attagene CIS-FACTORIAL HepG2 Assay for human CCAAT/Enhancer Binding Protein (C/EBP) beta (AID 2282927). The conditions noted are these: HepG2 Attagene cis-factorial transcription factor reporter; actives raise or lower the signal. The method in brief: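 Following a 24 h incubation with test chemical, transfected HepG2 cells yielded RNA whose reporter transcripts were quantified by RT-PCR and fluorescent capillary electrophoresis, with DMSO serving as baseline for bidirectional fitting.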
Sequence of CCAAT/enhancer-binding protein beta (Homo sapiens) (P17676 whole entry, looked up): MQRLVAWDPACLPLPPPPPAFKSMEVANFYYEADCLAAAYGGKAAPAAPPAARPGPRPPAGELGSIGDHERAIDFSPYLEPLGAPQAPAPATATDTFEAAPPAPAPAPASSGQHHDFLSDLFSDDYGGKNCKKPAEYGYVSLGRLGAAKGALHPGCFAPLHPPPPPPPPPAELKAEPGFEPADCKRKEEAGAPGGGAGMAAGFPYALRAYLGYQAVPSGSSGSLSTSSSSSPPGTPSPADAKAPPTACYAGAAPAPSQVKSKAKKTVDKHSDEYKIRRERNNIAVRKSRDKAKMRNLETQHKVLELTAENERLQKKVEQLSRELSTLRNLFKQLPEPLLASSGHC

A short description of experiment [3]: ATG_CMV_CIS: Attagene CIS-FACTORIAL HepG2 Assay for human CMV (Internal Marker) (AID 2282928).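 Note: endpoint acts as a background internal control marker rather than a target.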 The conditions noted are these: HepG2 CMV promoter reporter, transcription factor profiling; actives raise or lower the signal. A digest of the protocol: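 Fluorescence intensity of RT-PCR-derived reporter fragments, resolved by capillary electrophoresis, gives the signal. HepG2 liver cells bearing transfected cis-element reporters were treated 24 h; activity in either direction was fit relative to DMSO-treated controls.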

The nature of experiment [4]: ATG_DR4_LXR_CIS: Attagene CIS-FACTORIAL HepG2 Assay for human Liver X Receptor (LXR), DR4 submotif (AID 2282929). The conditions noted are these: HepG2 Attagene DR4 cis-reporter, mRNA transcription; actives raise or lower the signal. The method in brief:
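Measures endogenous transcription factor activity via a DR4-driven reporter transcript in human HepG2 cells. Compounds incubated 24 h; mRNA quantified by RT-PCR and capillary electrophoresis, analysed as gain or loss of signal versus DMSO.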

Experiment [5] concerns the target Aryl hydrocarbon receptor (Homo sapiens) (UniProt P35869). Nature of the experiment: ATG_Ahr_CIS: Attagene CIS-FACTORIAL HepG2 Assay for human Aryl Hydrocarbon Receptor (Ahr) (AID 2282930). The conditions noted are these: HepG2 AhR cis-factorial reporter transcription; actives raise or lower the signal. The method in brief: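 Values derive from bidirectional fitting against DMSO negative control. Underlying signal: cis-element reporter mRNA in transiently transfected HepG2, harvested 24 h post-dose and measured by RT-PCR plus capillary electrophoresis.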

Experiment [6] is described as follows: ATG_AP_1_CIS: Attagene CIS-FACTORIAL HepG2 Assay for human Activator Protein 1 (AP-1) (AID 2282931). The conditions noted are these: HepG2 Attagene cis-factorial AP-1 reporter mRNA; actives raise or lower the signal. A digest of the protocol:
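Bidirectional concentration-response fitting against DMSO controls. Underlying signal: reporter mRNA from cis-promoter constructs in transiently transfected HepG2, measured after 24 h by RT-PCR and capillary electrophoresis.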

Experiment [7] can be described thus: ATG_AP_2_CIS: Attagene CIS-FACTORIAL HepG2 Assay for human Activator Protein 2 (AP-2) (AID 2282932). The conditions noted are these: HepG2 AP-2 cis-reporter, Attagene transcription factor profiling; actives raise or lower the signal. A digest of the protocol:
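Cells (HepG2) transfected with promoter-driven reporter constructs, treated 24 h. Total RNA reverse-transcribed, reporter cDNA PCR-amplified, FAM-labelled by primer extension, digested, resolved by capillary electrophoresis. Activity fitted both directions versus DMSO.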

A short description of experiment [8]: ATG_BRE_CIS: Attagene CIS-FACTORIAL HepG2 Assay for human Bone Morphogenetic Protein (BMP) Response Element (BRE) (AID 2282933). The conditions noted are these: HepG2 BMP response element reporter, Attagene transcription factor profiling; actives raise or lower the signal. The method in brief: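 HepG2 cells transiently transfected with CIS reporter units (endogenous TF activity, BMP response element), dosed 24 h. Reporter mRNA quantified by RT-PCR, fluorescent labelling and capillary electrophoresis; bidirectional fit vs DMSO baseline.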

Experiment [9] concerns the target Retinoic acid receptor alpha (Homo sapiens) (UniProt P10276). Nature of the experiment: ATG_DR5_RAR_CIS: Attagene CIS-FACTORIAL HepG2 Assay for human Retinoic Acid Receptor Alpha (RARE), DR5 submotif (AID 2282934). The conditions noted are these: HepG2 Attagene cis-factorial RARE DR5 reporter, mRNA; actives raise or lower the signal. The method in brief:
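Endpoint fitted in both directions relative to DMSO as negative control. It reflects DR5 cis-element reporter mRNA induction in transiently transfected HepG2 cells, measured 24 h after dosing through RT-PCR and fluorescent capillary electrophoresis.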

Sequence of Retinoic acid receptor alpha (Homo sapiens) (P10276 whole entry, looked up): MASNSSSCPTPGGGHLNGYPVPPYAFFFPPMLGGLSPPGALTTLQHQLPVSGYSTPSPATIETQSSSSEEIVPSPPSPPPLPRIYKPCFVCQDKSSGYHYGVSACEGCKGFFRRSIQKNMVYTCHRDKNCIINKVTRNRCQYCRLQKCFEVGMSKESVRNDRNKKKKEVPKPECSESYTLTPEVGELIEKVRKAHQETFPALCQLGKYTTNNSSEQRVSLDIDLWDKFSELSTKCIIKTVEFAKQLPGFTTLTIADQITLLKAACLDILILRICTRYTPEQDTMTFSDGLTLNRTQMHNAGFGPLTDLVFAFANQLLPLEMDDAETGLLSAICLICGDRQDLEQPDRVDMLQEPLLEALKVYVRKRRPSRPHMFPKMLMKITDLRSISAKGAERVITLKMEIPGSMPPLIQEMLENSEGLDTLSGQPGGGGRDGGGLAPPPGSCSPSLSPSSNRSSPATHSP
Sequence of Aryl hydrocarbon receptor (Homo sapiens) (P35869 whole entry, looked up): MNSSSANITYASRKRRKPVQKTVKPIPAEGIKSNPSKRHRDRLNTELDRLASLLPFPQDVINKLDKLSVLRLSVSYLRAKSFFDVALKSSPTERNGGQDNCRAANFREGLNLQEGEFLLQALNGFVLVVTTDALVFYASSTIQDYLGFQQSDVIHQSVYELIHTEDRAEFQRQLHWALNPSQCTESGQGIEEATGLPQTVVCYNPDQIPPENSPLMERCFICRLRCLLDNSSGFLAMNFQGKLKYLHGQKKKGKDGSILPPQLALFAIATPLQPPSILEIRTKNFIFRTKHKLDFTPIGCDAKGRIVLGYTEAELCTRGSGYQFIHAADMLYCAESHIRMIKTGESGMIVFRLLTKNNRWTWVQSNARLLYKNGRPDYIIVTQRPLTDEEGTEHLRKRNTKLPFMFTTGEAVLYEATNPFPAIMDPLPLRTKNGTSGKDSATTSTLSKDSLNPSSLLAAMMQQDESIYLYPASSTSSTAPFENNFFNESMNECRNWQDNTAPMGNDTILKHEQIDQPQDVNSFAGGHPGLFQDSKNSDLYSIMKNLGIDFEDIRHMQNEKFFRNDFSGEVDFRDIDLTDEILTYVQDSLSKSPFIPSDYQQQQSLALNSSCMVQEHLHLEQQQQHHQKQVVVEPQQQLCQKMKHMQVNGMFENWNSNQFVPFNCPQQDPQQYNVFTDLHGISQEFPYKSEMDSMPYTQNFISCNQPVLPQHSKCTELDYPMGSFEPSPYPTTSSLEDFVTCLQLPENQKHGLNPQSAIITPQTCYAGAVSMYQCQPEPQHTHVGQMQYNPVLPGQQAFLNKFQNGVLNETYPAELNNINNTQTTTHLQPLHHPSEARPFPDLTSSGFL

Turning to `Cc1c(Cl)cccc1Cl`, the result in experiment [1], in experiment [2], in experiment [3], in experiment [4], in experiment [5] and in experiment [6] was inactive. For the same compound, the compound was classed as inactive in experiment [7], in experiment [8] and in experiment [9].
As to `O=C1CCCN1C1CCCCC1`, the call in experiment [1], in [2], in experiment [3], in experiment [4], in [5] and in experiment [6] was inactive. The call in experiment [7], in experiment [8] and in [9] was inactive.
For the compound `CCOc1ccc(NC(N)=O)cc1`, the compound was called inactive in experiment [1], in experiment [2], in experiment [3], in experiment [4], in experiment [5] and in [6]. In addition, the outcome in experiment [7], in experiment [8] and in experiment [9] was inactive.
For `Nc1ccc(O)c([N+](=O)[O-])c1`, the call in [1], in experiment [2], in [3], in experiment [4], in experiment [6] and in experiment [7] was inactive. For the same compound, the outcome in [8] and in experiment [9] was inactive. For the same compound, the AC50 in experiment [5] was 13.9 µM (active).
As for `CCCCC(CC)COS(=O)(=O)O` (stereo not drawn), the compound was called inactive in [1], in experiment [2], in [3], in experiment [4], in experiment [6] and in [7]. Also, the compound was called inactive in experiment [8] and in [9].
With `NNS(=O)(=O)c1ccc(Oc2ccc(S(=O)(=O)NN)cc2)cc1`, the outcome in experiment [1], in [2], in [3], in experiment [4], in experiment [6] and in experiment [7] was inactive. In addition, the result in experiment [8] and in [9] was inactive. Further, in experiment [5], the AC50 was 62.3 µM (active).
